# High-throughput results: PubChem, several laboratories
# This is a sample that favours compounds with a hit; in the whole collection about 32% have one here.
# CYP2C19 act – cytochrome P450 2C19 (human) activation; P33261; recombinant CYP2C19, luciferin-H EGE luminescence; hits give high values; 0 = fully inhibited enzyme, 1 = untreated enzyme; activation factor at 5 µM; 96,000 tested, under 10 active; AID 1025;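 active = activation factor of at least 2 at 5 µM in the primary screen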;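 note: 0 = wells with 2.5 mM tranylcypromine and 1 = vehicle-only wells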
# CYP2C9 act – increases human cytochrome P450 2C9 activity. 96,000 tested, 1.4% active. activation factor at 5 µM. recombinant CYP2C9, luciferin-H conversion, luminescence; hits give high values; factor 1 = untreated enzyme, 0 = blocked;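 active = activation factor of 2 or more for CYP2C9 at a 5 µM dose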;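 note: 0 = sulfaphenazole-blocked wells and 1 = vehicle-only wells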
# Target sequence (P11712 whole entry, looked up): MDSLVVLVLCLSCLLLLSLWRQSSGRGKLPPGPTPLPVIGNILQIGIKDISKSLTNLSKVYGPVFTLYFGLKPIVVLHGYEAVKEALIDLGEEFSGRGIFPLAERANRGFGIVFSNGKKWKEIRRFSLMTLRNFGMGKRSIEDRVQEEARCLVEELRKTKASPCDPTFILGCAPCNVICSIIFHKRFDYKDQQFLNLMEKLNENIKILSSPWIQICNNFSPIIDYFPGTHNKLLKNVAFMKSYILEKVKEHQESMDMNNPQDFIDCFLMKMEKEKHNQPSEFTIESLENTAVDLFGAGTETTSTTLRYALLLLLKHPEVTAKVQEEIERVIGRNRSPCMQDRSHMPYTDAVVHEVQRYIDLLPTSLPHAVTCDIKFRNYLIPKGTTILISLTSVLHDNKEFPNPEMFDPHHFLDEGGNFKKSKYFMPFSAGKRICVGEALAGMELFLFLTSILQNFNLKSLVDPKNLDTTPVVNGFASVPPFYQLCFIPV
# CYP2C19 inh – human CYP2C19 inhibition. AID 778. inhibition, % at 5 µM. CYP2C19 Supersomes, luciferin-H EGE luminescence, 30 min. 96,000 tested, 21% active;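 active = CYP2C19 inhibition above a set limit at 5 µM in the primary screen, cut at about 50% in these data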;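 note: plate controls were negative control wells for no effect and 2.5 mM tranylcypromine positive control for full effect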
# CYP2C9 inhib – blocks human cytochrome P450 2C9. 96,000 tested, 20% active. P11712. inhibition, % at 5 µM. AID 777. CYP2C9 Supersomes, luciferin-H conversion, luminescence;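 active = blocking of liver enzyme CYP2C9 beyond about 50% at 5 µM, limit read from the data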
# PostGolgi yeast – growth inhibition of a yeast mutant, post-Golgi transport screen | post-Golgi transport phenotypic cell assay | AID 739 | inhibition, % at 10 µM | 98,000 tested, 0.9% active;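 note: yeast cells grown in 1536-well plates; yeast grown about 18 h at 30C before absorbance read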
# PostGolgi ctrl – yeast control strain growth, post-Golgi counter-screen | inhibition, % at 10 µM | 98,000 tested, 5% active | efflux-deficient yeast background strain, growth absorbance A615, 16 h
# * marks the source's active call; other numbers are inactive results; x = no result given. Cut-off read from the data, not from the text of the source, unless noted: active = inhibition above about 30%; inactive = the rest.
SMILES,CYP2C19 act,CYP2C9 act,CYP2C19 inh,CYP2C9 inhib,PostGolgi yeast,PostGolgi ctrl
O=C(COc1ccc(Cl)cc1)NNC(=O)C(=O)N1CCCCC1,0.9,1,8.2,-0.5,2.9,-3.0
Cc1ncc(N=Nc2ccc(F)cc2)c(-c2ccc(Cl)cc2)n1,1,1.1,2.9,-6.4,12.5,9.5
CCOc1ccc(C2C(C(=O)c3ccco3)=C(O)C(=O)N2CCN(C)C)cc1 (configuration not stated),0.8,0.6,24.3,43.6,3.9,5.2
Cc1ccc(-n2ncc3c(=O)n(CC(=O)NCC4CCCO4)cnc32)cc1 (configuration not stated),1.1,1,-6.0,-3.5,4.7,-2.4
Cc1ccc(-c2ccc(CCC(=O)O)n2-c2cccc(O)c2)cc1,0.6,0.4,44.2,57.3*,8.8,4.9
O=C1c2ccccc2C(Nc2ccc3c(c2)OCO3)N1Cc1ccc2c(c1)OCO2 (configuration not stated),0.1,0,88.0*,96.7*,3.8,11.3
O=C(NNC(=O)c1ccc(SCC2CCCO2)c([N+](=O)[O-])c1)c1ccc(F)cc1 (configuration not stated),1,0.8,-2.9,19.2,5.5,2.6
CCc1ccc(C2C(C#N)=C(N)SC(N)=C2C#N)cc1,0.7,0.6,30.9,43.5,0.0,0.5
Cc1cc(N2CCN(C(=O)c3ccco3)CC2)nc(-c2ccccc2)n1,0.3,0.4,73.6*,55.2*,x,x
Cc1ccc2cc(CN(CC3CCCO3)S(=O)(=O)c3c(C)ccc4nsnc34)c(=O)[nH]c2c1 (configuration not stated),1.1,0.5,-10.8,52.3*,-1.3,5.5
O=C(O)CCSCC(=O)c1ccc2c(c1)OCCO2,0.9,1.2,6.3,-15.8,12.8,3.4
CN(C)c1nc(OCCNC(=O)COc2ccc(Cl)cc2Cl)nc(N(C)C)n1,1.3,1,-30.3,-1.4,0.2,19.6
COc1cc(C(=O)NCCCN2CCCC2=O)cc(OC)c1OC,1,1.1,0.4,-7.2,8.5,9.5
Cc1ccc2c(c1)C(=O)CCN2,1,1.1,-0.4,-14.1,-5.6,-1.7
CC(C)(C)c1csc(N(CCC#N)CCC#N)n1,0.5,0.4,54.1*,56.1*,-2.0,23.6
COc1ccc(OC)c(N(CC(=O)Nc2cccnc2)S(=O)(=O)c2ccc(OC)c(OC)c2)c1,0.1,0.1,88.0*,90.1*,0.4,-0.3
CCOc1ccccc1NC(=O)C1CCN(S(=O)(=O)c2ccc(OC)c(OC)c2)CC1,0.7,1.1,29.7,-12.1,0.6,10.3
COc1cccc(CN2C(=O)N(C(C)C)C(N(O)C(=O)NC(C)C)C2(C)C)c1OC (configuration not stated),1,0.9,-1.0,10.8,-7.0,6.5
Cc1ccc(C2C(C#N)=C(N)N(c3ncn[nH]3)C3=C2C(=O)CC(C)(C)C3)cc1 (configuration not stated),0.7,0.4,28.2,64.9*,10.8,2.2
COc1ccccc1Oc1cc(C#N)c(C#N)cc1-n1nnc2ccccc21,1,0.9,-0.7,12.9,-4.0,30.3*
O=C(NCCc1ccc(Cl)cc1)C1CCN(S(=O)(=O)c2ccc(-n3cnnn3)cc2)CC1,1,1,0.2,3.7,-15.9,-8.2
O=C(CCCCn1c(=O)c2ccccc2n(Cc2ccc(F)cc2)c1=O)NCc1ccco1,0.2,0.2,81.4*,84.9*,-12.6,25.8
CCN1CC2=C(OC(N)=C(C#N)C2c2cccs2)/C(=C/c2cccs2)C1 (configuration not stated),0.8,0.7,19.7,30.1,4.9,15.8
CCOc1ccccc1NC(=O)C(CC(C)C)NC(=O)C1CCCCC1 (configuration not stated),0.9,1,13.5,1.0,-9.5,2.1
Cc1cc(NC(=O)CCC(=O)N(c2ccccc2)C(C(=O)NC2CCCCC2)c2cccs2)no1 (configuration not stated),x,x,x,x,0.8,12.2
SMILES,CYP2C19 act,CYP2C9 act,CYP2C19 inh,CYP2C9 inhib,PostGolgi yeast,PostGolgi ctrl
COc1ccc(CNC(=O)COC(=O)c2c(-c3c(F)cccc3Cl)noc2C)cc1OC,0,0.4,96.8*,56.0*,3.5,12.3
O=C(Nc1nnc(CCS(=O)(=O)c2ccc(Br)cc2)s1)c1ccc([N+](=O)[O-])cc1,1.1,1.1,-8.2,-11.4,-0.6,-3.0
Cc1onc(-c2c(F)cccc2Cl)c1C(=O)OCN1C(=O)c2ccccc2C1=O,0.4,0.6,55.6*,42.4,-2.7,4.5
O=C(NCc1ccccc1)c1n[nH]nc1-c1ccccc1O,0.3,0.5,72.6*,51.6*,x,x
c1ccc(Cn2nnnc2C(c2ccccn2)N2CCOCC2)cc1 (configuration not stated),0.9,1,5.9,-2.4,-1.6,4.5
COc1ccc(Nc2ncc(C(=O)O)c3ccccc23)cc1,1.1,1.2,-10.2,-24.2,1.7,6.2
N#CCc1ccc(NC(=O)Nc2cccc(Cl)c2)cc1,0.8,1,15.9,-0.5,-0.9,30.8*
CN(/C(=N\S(=O)(=O)c1ccccc1)C(F)(F)F)c1ccccc1,0.7,1,28.8,-2.6,-6.8,-5.8
CCOC(=O)Cc1csc(NC(=O)CC(C)(C)C)n1,1,1,3.2,-1.1,1.0,-0.8
CCc1cccc(NC(=O)CN(c2ccc(OC)cc2)S(=O)(=O)c2c(C)n[nH]c2C)c1,0.1,0.2,87.7*,78.5*,5.4,-1.2
O=C(/C=C/c1ccccc1)NCCSCc1ccccc1Cl,0.7,0.4,34.7,57.4*,0.5,9.8
COc1ccc(C2CC(=O)C(C=NCCCN3CCOCC3)=C(O)C2)cc1 (configuration not stated),1.1,1,-8.1,-1.4,-4.2,38.6*
Cc1cccc(CCNC(=O)C2CCCN(S(=O)(=O)c3cnc[nH]3)C2)c1 (configuration not stated),0.1,0.2,92.5*,77.2*,-15.7,0.6
Cc1cc(N2CCCCC2)nc(SCc2ccc(C#N)cc2)n1,0.5,0.4,48.8,63.2*,1.0,40.4*
COc1cccc(-c2nn(C)c3sc(C(=O)NCc4ccc(C)o4)cc23)c1,0.8,0.5,22.7,54.1*,11.0,19.3
CCn1c(=O)cc(SCC(=O)Nc2ccc3c(c2)OCO3)c2ccccc21,0.3,1.2,71.3*,-16.7,21.4,3.1
COCCCNC(=O)c1cccn2c(=O)c3cc4ccccc4cc3nc12,0.8,0.5,18.8,49.6,22.5,70.2*
CC(C)Oc1ccc(C2c3c(oc4ccccc4c3=O)C(=O)N2CCCN2CCOCC2)cc1 (configuration not stated),0.5,0.5,48.9,51.3*,9.6,-3.3
O=C(O)c1cccc(S(=O)(=O)N2CCCC2)c1,0.9,0.8,6.5,21.2,-3.0,-1.8
CCOc1cc(/C=N/n2cnnc2)ccc1O,0.8,0.9,17.7,10.9,0.3,-0.1
CCOCCOC(=O)c1[nH]c2c(c1C)C(=O)CC(c1ccc(N(C)C)cc1)C2 (configuration not stated),0.6,0.1,38.5,85.2*,-6.4,3.1
CCOc1cc(NC(=O)c2ccccn2)c(OCC)cc1NC(=O)CC(C)C,0.7,0.6,32.3,44.5,6.0,1.0
